From PubChem BioAssay
Unmarked numbers belong to inactive results.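 The calls were made as follows, unless noted: active = inhibition over a set limit, the all-compound mean plus 3 SD, in both replicate runs; inconclusive = over that limit in just one replicate run; inactive = at or under that limit in both runs.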

assay: inhibitors of the yeast RAM network, pilot screen, dse1pr::URA3 reporter, 5-FOA selection (AID 869);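 also: 0% = DMSO wells with no growth and 100% = 10 µM 1-NA-PP1 with full growth; RAM network block rescues cells from 5-FOA so hits raise OD615 growth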; settings: S. cerevisiae dse1pr::URA3 5-FOA growth, OD615, 2 d; at 10 µM; stronger effect = higher value; strain carries analog-sensitive mutant Cbk1 kinase

SMILES	inhibition [%]
CCCCN=CC1=C(O)C(C(=O)OC)C(C)(C)CC1=O (stereo not given)	0.72
Cc1ccc(C)c(C(=O)CC2(O)C(=O)N(C)c3ccccc32)c1 (stereo not given)	3.41
CC(=O)C1=C(C)Nc2ncnn2C1c1cccc(OCc2ccccc2)c1 (stereo not given)	1.94
Cc1ccc(C(=O)CC2(O)C(=O)N(C)c3ccc(Br)cc32)c(C)c1 (stereo not given)	2.44
Fc1cccc(Nc2ncnc3c2cnn3-c2ccccc2)c1	0.315
COc1ccc(NC(=O)NCCN2C(=O)C3C4C=CC(C4)C3C2=O)cc1 (stereo not given)	1.5
Cc1ccc(C)c(NC(=O)CSc2nnc(-c3ccccc3)o2)c1	0.49
O=C(NCCCN1CCOCC1)c1cc(-c2ccc(O)cc2)on1	-0.505
CCOC(=O)c1ccc(NC(=O)Cn2cc3c(n2)CCC(C)C3)cc1 (stereo not given)	1.92
N#C/C(C(=O)N1CCOCC1)=C1/SC=C(c2ccccc2)N1c1ccccc1	2.57
COc1ccc(C(=O)c2coc3ccc(O)c(CN4CCCCC4)c23)cc1	0.725
CCn1c(C(=O)N2CCC(C(=O)N3CCN(c4ccccn4)CC3)CC2)cc2sccc21	0.93
CCOC(=O)N1CCN(Cc2nc3c(c(=O)n(C)c(=O)n3C)n2Cc2ccccc2)CC1	0.61
CN1CCN(C(=O)c2ccc(CS(=O)(=O)c3c(Cl)cccc3Cl)o2)CC1	1.41
CN(C)CCCN1C(=O)c2oc3ccc(Cl)cc3c(=O)c2C1c1cccnc1 (stereo not given)	0.22
O=C(CSc1nnc2ccccn12)c1ccccc1	1.23
Cc1ccccc1Cn1ccc(NC(=O)c2onc(C)c2Cl)n1	1.72
CN(CCCNC(=O)c1cn(C)c2ccc(S(=O)(=O)N(C)C)cc2c1=O)c1ccccc1	0.395
NC(=O)CN1C(=O)C(O)(CC(=O)c2ccccc2O)c2ccccc21 (stereo not given)	1.52
CC(C)CCN(C)C1CCN(S(=O)(=O)c2ccc(F)cc2)CC1	0.875

SMILES	inhibition [%]
COc1ccc(C(C)N2CC34C=CC(O3)C(C(=O)OCC(C)C)C4C2=O)cc1 (stereo not given)	1.82
COc1ccc(Cl)cc1S(=O)(=O)N1CCN(c2ccc(F)cc2)CC1	-0.355
Cc1sc2nc(SCC(=O)NCCO)n(C)c(=O)c2c1C	3.88
CC(=O)NCCc1nc2ccccc2[nH]1	-0.365
CCN1C(=O)c2cccc3c(NC(=O)c4ccc(S(=O)(=O)N(C)C)cc4)ccc1c23	0.195
Cc1nc2ccccc2c2oc(C(=O)N3CCN(C(=O)c4ccco4)CC3)cc12	0.195
c1ccc(Cn2nnc3c(N4CCCCCC4)ncnc32)cc1	0.74
COC(=O)c1cn(C(=O)c2ccc(Br)o2)c2ccccc12	2.23
CS(=O)(=O)Nc1ccccc1C(=O)O	0.72
Cn1cccc1Cc1nnc(SCC(=O)NCC2CCCO2)n1-c1ccc(F)cc1 (stereo not given)	0.02
Cc1ccc(Cn2c(=O)c3ccccc3n3c(CCC(=O)O)nnc23)cc1	2.29
COc1ccc(OCCSc2nc3ccccc3n2CC(=O)O)cc1	0.61
CCCCSc1nc2c(cnn2-c2ccc(F)cc2)c(=O)[nH]1	1.85
CCOc1ccc(NC(=O)C(C)Sc2nnc(C)n2C)cc1 (stereo not given)	0.705
CCOc1ccc2[nH]c(C)cc(=O)c2c1	2.86
Cc1nc2ccccc2c2oc(C(=O)N3CCC(N4CCCCC4)CC3)cc12	0.43
O=C(O)c1ccc2c(c1)C(=O)N(c1ccc(Cl)cn1)C2=O	1.22
COc1cccc(-c2nc(CS(=O)(=O)CC(=O)NCc3ccc(Cl)cc3)c(C)o2)c1	2.36
COc1ccc(C(NC(=O)c2ccco2)c2ccc(OC)c(OC)c2)cc1 (stereo not given)	1.3
CCOC(=O)N1CCC(NC(=O)CN2C(=O)CCSc3ccccc32)CC1	2.65

assay: RAM signaling pathway blockade in yeast – S. cerevisiae, Pdr1DBD-CYC8 efflux-inhibited sensitized strain, primary screen (AID 1298;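 active = RAM network inhibition above 8.4% in each of two replicates, 3 SD over the compound average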;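 also: 0% = DMSO untreated cells without growth and 100% = 10 µM 1-NA-PP1 full growth; higher means more yeast growth rescued from 5-FOA killing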); settings: S. cerevisiae cbk1-as DSE1-URA3 strain, 5-FOA growth OD615, 2 d; at 50 µM; stronger effect = higher value

SMILES	RAM network inhibition [%]
CCCCN=CC1=C(O)C(C(=O)OC)C(C)(C)CC1=O (stereo not given)	1.5
Cc1ccc(C)c(C(=O)CC2(O)C(=O)N(C)c3ccccc32)c1 (stereo not given)	-0.11
CC(=O)C1=C(C)Nc2ncnn2C1c1cccc(OCc2ccccc2)c1 (stereo not given)	4.69
Cc1ccc(C(=O)CC2(O)C(=O)N(C)c3ccc(Br)cc32)c(C)c1 (stereo not given)	4.59
Fc1cccc(Nc2ncnc3c2cnn3-c2ccccc2)c1	0.26
COc1ccc(NC(=O)NCCN2C(=O)C3C4C=CC(C4)C3C2=O)cc1 (stereo not given)	-1.15
Cc1ccc(C)c(NC(=O)CSc2nnc(-c3ccccc3)o2)c1	1.79
O=C(NCCCN1CCOCC1)c1cc(-c2ccc(O)cc2)on1	0.12
CCOC(=O)c1ccc(NC(=O)Cn2cc3c(n2)CCC(C)C3)cc1 (stereo not given)	6.92
N#C/C(C(=O)N1CCOCC1)=C1/SC=C(c2ccccc2)N1c1ccccc1	1.55
COc1ccc(C(=O)c2coc3ccc(O)c(CN4CCCCC4)c23)cc1	6.6
CCn1c(C(=O)N2CCC(C(=O)N3CCN(c4ccccn4)CC3)CC2)cc2sccc21	1.16
CCOC(=O)N1CCN(Cc2nc3c(c(=O)n(C)c(=O)n3C)n2Cc2ccccc2)CC1	4.53
CN1CCN(C(=O)c2ccc(CS(=O)(=O)c3c(Cl)cccc3Cl)o2)CC1	0.22
CN(C)CCCN1C(=O)c2oc3ccc(Cl)cc3c(=O)c2C1c1cccnc1 (stereo not given)	-2.19
O=C(CSc1nnc2ccccn12)c1ccccc1	2.3
Cc1ccccc1Cn1ccc(NC(=O)c2onc(C)c2Cl)n1	4.82
CN(CCCNC(=O)c1cn(C)c2ccc(S(=O)(=O)N(C)C)cc2c1=O)c1ccccc1	7.85
NC(=O)CN1C(=O)C(O)(CC(=O)c2ccccc2O)c2ccccc21 (stereo not given)	2.98
CC(C)CCN(C)C1CCN(S(=O)(=O)c2ccc(F)cc2)CC1	4.65

SMILES	RAM network inhibition [%]
COc1ccc(C(C)N2CC34C=CC(O3)C(C(=O)OCC(C)C)C4C2=O)cc1 (stereo not given)	4.69
COc1ccc(Cl)cc1S(=O)(=O)N1CCN(c2ccc(F)cc2)CC1	1.85
Cc1sc2nc(SCC(=O)NCCO)n(C)c(=O)c2c1C	2.59
CC(=O)NCCc1nc2ccccc2[nH]1	2.3
CCN1C(=O)c2cccc3c(NC(=O)c4ccc(S(=O)(=O)N(C)C)cc4)ccc1c23	3.52
Cc1nc2ccccc2c2oc(C(=O)N3CCN(C(=O)c4ccco4)CC3)cc12	2.11
c1ccc(Cn2nnc3c(N4CCCCCC4)ncnc32)cc1	5.41
COC(=O)c1cn(C(=O)c2ccc(Br)o2)c2ccccc12	4.65
CS(=O)(=O)Nc1ccccc1C(=O)O	2.56
Cn1cccc1Cc1nnc(SCC(=O)NCC2CCCO2)n1-c1ccc(F)cc1 (stereo not given)	6.15
Cc1ccc(Cn2c(=O)c3ccccc3n3c(CCC(=O)O)nnc23)cc1	6.3
COc1ccc(OCCSc2nc3ccccc3n2CC(=O)O)cc1	4.44
CCCCSc1nc2c(cnn2-c2ccc(F)cc2)c(=O)[nH]1	6.19
CCOc1ccc(NC(=O)C(C)Sc2nnc(C)n2C)cc1 (stereo not given)	-0.63
CCOc1ccc2[nH]c(C)cc(=O)c2c1	3.45
Cc1nc2ccccc2c2oc(C(=O)N3CCC(N4CCCCC4)CC3)cc12	4.3
O=C(O)c1ccc2c(c1)C(=O)N(c1ccc(Cl)cn1)C2=O	-0.74
COc1cccc(-c2nc(CS(=O)(=O)CC(=O)NCc3ccc(Cl)cc3)c(C)o2)c1	5.41
COc1ccc(C(NC(=O)c2ccco2)c2ccc(OC)c(OC)c2)cc1 (stereo not given)	2.41
CCOC(=O)N1CCC(NC(=O)CN2C(=O)CCSc3ccccc32)CC1	-0.42
